In PubChem BioAssay (NCATS):
“And” between values parts separate entries of the source, which are not always exact repeats. Equal values may be shown once. Results filed as inconclusive are left out. Where a structure was tested more than once in an assay, its records may differ in their call. The source made the active and inactive calls. Unless noted, the call rests on the fitted dose curve; in most records, active means well fitted curve in either direction with a large enough effect (not every such curve was filed as active); inconclusive means small, poorly fitted or top-dose-only effect, or another doubt; inactive means flat fitted curve, though single readings scatter.

What was measured:
[1] = target: Cytochrome P450 1A2 (Homo sapiens) (UniProt P05177); experiment: p450-cyp1a2 (AID 410; calls by dose curve; further: potency means the concentration at half of the fitted maximal effect;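 on activity change, negative = inhibition: -100% = full effect of reference inhibitor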)
Summary of the method: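 20nM CYP1A2, 100uM Luciferin-ME (=Km), 100mM KPO4; cpd 10 min RT; +NADPH regen, 60 min RT; stop/detect 20 min; luminescence. Normalized to furafylline 57 uM = full inhibition.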

[2] = target: Glucocorticoid receptor (Homo sapiens) (UniProt P04150); experiment: GR-GFP Redistribution (AID 450;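 active means compounds whose dose series gives a full or clear partial fitted curve of increased nuclear translocation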; further: potency means the concentration at half of the fitted maximal effect); settings: U2OS GR-GFP nuclear translocation, laser cytometry, 2 h
[3] = target: Glucocorticoid receptor (Homo sapiens) (UniProt P04150); experiment: GR-EFC Redistribution (AID 451; calls by dose curve; further: potency means the concentration at half of the fitted maximal effect); settings: CHO-K1 GR-EFC translocation, beta-gal luminescence, 2 h
Summary of the method: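 CHO-K1 cells expressing nuclear EA and GR-ED fragments of b-gal; compounds titrated up to 46 uM final, 2 h at 37 C. GR nuclear translocation read as complemented b-gal luminescence after 1 h RT detection.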

[4] = target: Mitogen-activated protein kinase 10 (Mus musculus) (UniProt Q61831); experiment: JNK3 AlphaScreen Assay (AID 530);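 further: kinase came from lysate of stimulated human HepG2 cells; signal reports phosphorylation of biotinylated GST-cJun 1-79 at Ser73 with 10 µM ATP; on the % scale 0 is the no-effect control and ±100 the full control effect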
Summary of the method: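 HepG2 lysate (IL-1b/TNFa pre-activated) + biotin-GST-cJun 1-79 + anti-pSer73 cJun; cpd titration, 15 min RT; ATP 10 uM start; Tris pH 7.6, MgCl2, DTT, vanadate; beads in EDTA buffer; AlphaScreen.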

[5] = AP1 Signaling Pathway (AID 357); settings: ME-180 (cervical carcinoma) AP-1-bla reporter, EGF-induced, beta-lactamase ratio, 5 h;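 further: ME-180 reporter cells stimulated with EGF at its EC50 level; on the % scale 0 is the no-effect control and ±100 the full control effect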
Summary of the method: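 Titration-series screen for positive or negative modulators of EC50 EGF-induced signaling in ME-180 cells carrying an AP-1-driven beta-lactamase reporter. After 5 hours at 37 degrees Celsius, CCF4 460nm/530nm emission ratio gave %Activity; AC50 values derived.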

[6] = Cell Viability - BJ (AID 421; calls by dose curve;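 further: potency means the concentration at half of the fitted maximal effect; cells exposed to compound for 40 hours at 37 °C before readout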); settings: BJ fibroblast viability, qHTS
Summary of the method: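 Cytotoxicity in human BJ foreskin fibroblasts is scored as loss of cellular ATP after a 40-hour exposure, measured by luciferase luminescence. Controls are DMSO and 100 uM tamoxifen.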

[7] = Cell Viability - Jurkat (AID 426;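 active means dose-dependent loss of cell ATP signal giving a full or clear fitted curve, ranked by lower potency value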;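 further: potency means the concentration at half of the fitted maximal effect; cells exposed to compound for 40 hours at 37 °C before ATP read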); settings: qHTS
Summary of the method: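 Luminescent ATP read-out (CellTiter-Glo, 20 min at room temperature) after 40 hr compound exposure at 37 °C of Jurkat E6-1 cells, 5000/well. Decreased ATP taken as cytotoxicity; AC50 from standard Hill equation.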

[8] = Cell Viability - Hek293 (AID 427;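 active means compounds whose dose-response curve shows a full or clear partial loss of cell viability, called from curve shape rather than a numeric limit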;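 further: potency means the concentration at half of the fitted maximal effect; cells exposed to compound for 40 hours at 37 °C before reading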); settings: qHTS
Summary of the method: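 qHTS, human embryonic kidney (adenovirus-transformed) cells; 40 hr cpd, 37 °C; CellTiter-Glo ATP luminescence. Norm: DMSO = 0, 100 uM tamoxifen = 100% inhibition. Hill-fit AC50.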

[9] = Cell Viability - HepG2 (AID 433; calls by dose curve;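 further: potency means the concentration at half of the fitted maximal effect; potency for ATP loss meaning cytotoxicity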); settings: qHTS
Summary of the method: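 Cytotoxicity is scored as loss of intracellular ATP in HepG2 cells exposed to compounds for 40 h. Concentration-response curves, normalized to DMSO and 100 uM tamoxifen, give AC50 values.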

[10] = Cell Viability - MRC5 (AID 434; calls by dose curve;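 further: potency means the concentration at half of the fitted maximal effect; cells exposed to compound for 40 hours at 37 °C; potency reflects cytotoxicity seen as loss of intracellular ATP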); settings: MRC5 lung fibroblast viability, qHTS
Summary of the method: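 ATP luminescence read-out (CellTiter-Glo, 20 min RT) after 40 hr, 37 °C compound exposure of 1500 MRC5 cells/well. Data normalized to DMSO (basal) and 100 uM tamoxifen (100% inhibition); AC50 from standard Hill equation.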

[11] = Cell Viability - SK-N-SH (AID 435; calls by dose curve; further: potency means the concentration at half of the fitted maximal effect); settings: SK-N-SH neuroblastoma cell viability qHTS
Summary of the method: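 Cells seeded at 1500 per well and incubated 5 hr at 37 °C. Compound added, then 40 hr at 37 °C. CellTiter-Glo added, 20 min at room temperature, luminescence read.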

[12] = NFAT Signaling Pathway (AID 444); settings: Jurkat NFAT-bla M1, carbachol, beta-lactamase ratio, 5 h;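 further: carbachol stimulus at about its EC50 of 1 µM final; on the % scale 0 is the no-effect control and ±100 the full control effect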
Summary of the method: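 Jurkat cells with NFAT-driven β-lactamase reporter and co-expressed M1 receptor, stimulated with carbachol (final 1 uM, ~EC50), compound titration, 5 h at 37 °C. CCF4 loaded 1 h at RT; 460/530 nm ratio gave %activity and AC50.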

[13] = Stat Signaling Pathway (AID 446);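 further: ME-180 cervical cancer cells given 40 pM IL-6 alongside compound; SIE-controlled beta-lactamase reporter measured as 460/530 nm FRET emission ratio; on the % scale 0 is the no-effect control and ±100 the full control effect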
Summary of the method: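 Emission at 460 and 530 nm (excitation 405 nm) reports SIE-controlled beta-lactamase in ME-180 cells. Cells received compound with 40 pM IL-6 for 5 hrs at 37 C; data scaled between 300 pM IL-6 and 125 nM JAK-inhibitor controls.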

[14] = Cell Viability - N2a (AID 540; active means well fitted curve in the direction sought with a large enough effect; an effect the other way counts as inactive or inconclusive;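 further: plate controls were DMSO alone for no effect and tamoxifen control for full effect; nearly all actives have a fitted effect of over 45% in size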)
Summary of the method: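 N2a mouse neuroblastoma, 1500 cells/well, 5 hr settle; compound 40 hr, 37 °C; CellTiter-Glo 20 min RT; luminescence; Hill-fit AC50.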

[15] = Cell Viability - NIH 3T3 (AID 541; active means well fitted curve in the direction sought with a large enough effect; an effect the other way counts as inactive or inconclusive; further: nearly all actives have a fitted effect of over 25% in size; further: potency means the concentration at half of the fitted maximal effect)
Summary of the method: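 qHTS format; 40 hr compound exposure, 37 °C; CellTiter-Glo luminescence (cellular ATP) read-out after 20 min at RT. Decrease in ATP = cytotoxicity; AC50 from standard Hill fit.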

[16] = Cell Viability - HUV-EC-C (AID 542; active means well fitted curve in the direction sought with a large enough effect; an effect the other way counts as inactive or inconclusive; further: on the % scale 0 is the no-effect control and ±100 the full control effect; nearly all actives have a fitted effect of over 35% in size)
Summary of the method: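 Luminescent ATP read-out (CellTiter-Glo, 20 min room temperature) after 40 hr compound treatment of HUV-EC-C cells at 37 °C. Concentration-response data fitted with the standard Hill equation to give AC50; tamoxifen and doxorubicin served as positive controls.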

[17] = Cell Viability - SH-SY5Y (AID 544; active means well fitted curve in the direction sought with a large enough effect; an effect the other way counts as inactive or inconclusive;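 further: 0% = DMSO alone and -100% = 100 µM tamoxifen; nearly all actives have a fitted effect of over 55% in size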)
Summary of the method: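 SH-SY5Y, 1500 cells/well, 5 hr pre-incubation 37 °C; cpd 40 hr 37 °C; CellTiter-Glo 20 min RT; luminescence (ATP) read. qHTS concentration-response, Hill fit → AC50. Tamoxifen, doxorubicin as positive controls.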

[18] = Cell Viability - Renal Proximal Tubule (AID 545; active means well fitted curve in the direction sought with a large enough effect; an effect the other way counts as inactive or inconclusive;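 further: 0% = DMSO only and -100% = 100 µM tamoxifen; nearly all actives have a fitted effect of over 40% in size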)
Summary of the method: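 Cytotoxicity is scored as a concentration-dependent drop in cellular ATP in primary rat renal proximal tubule cells exposed for 40 hr. AC50 derives from Hill modelling.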

[19] = Cell Viability - H-4-II-E (AID 543; active means well fitted curve in the direction sought with a large enough effect; an effect the other way counts as inactive or inconclusive; further: potency means the concentration at half of the fitted maximal effect; nearly all actives have a fitted effect of over 35% in size)
Summary of the method: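 qHTS, rat hepatoma H-4-II-E, 1500 cells/well; 40 hr compound exposure, 37 °C; CellTiter-Glo ATP luminescence after 20 min RT; AC50 by standard Hill fit.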

Glucocorticoid receptor (Homo sapiens), sequence (P04150 whole entry, looked up, the tested form may be a part): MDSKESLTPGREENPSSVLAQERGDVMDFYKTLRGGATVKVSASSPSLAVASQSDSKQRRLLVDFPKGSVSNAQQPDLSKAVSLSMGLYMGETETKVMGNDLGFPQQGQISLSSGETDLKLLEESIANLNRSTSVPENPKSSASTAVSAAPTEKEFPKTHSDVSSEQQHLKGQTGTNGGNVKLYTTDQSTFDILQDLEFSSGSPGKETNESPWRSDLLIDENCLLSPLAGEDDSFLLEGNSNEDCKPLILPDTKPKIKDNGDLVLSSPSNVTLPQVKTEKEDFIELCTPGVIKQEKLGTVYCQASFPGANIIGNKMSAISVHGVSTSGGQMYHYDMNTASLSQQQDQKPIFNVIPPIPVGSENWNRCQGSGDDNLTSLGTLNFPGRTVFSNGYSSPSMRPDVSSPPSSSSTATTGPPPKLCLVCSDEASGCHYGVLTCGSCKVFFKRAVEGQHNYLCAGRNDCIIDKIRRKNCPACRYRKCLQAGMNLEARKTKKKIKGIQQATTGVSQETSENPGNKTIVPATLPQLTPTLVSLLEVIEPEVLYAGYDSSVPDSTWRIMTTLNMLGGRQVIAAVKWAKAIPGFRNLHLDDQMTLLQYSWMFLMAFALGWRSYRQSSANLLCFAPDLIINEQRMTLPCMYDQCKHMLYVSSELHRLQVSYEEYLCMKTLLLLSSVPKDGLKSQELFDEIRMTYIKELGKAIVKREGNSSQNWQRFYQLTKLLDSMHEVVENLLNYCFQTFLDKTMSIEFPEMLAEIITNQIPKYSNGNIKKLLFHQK
Cytochrome P450 1A2 (Homo sapiens), sequence (P05177 whole entry, looked up): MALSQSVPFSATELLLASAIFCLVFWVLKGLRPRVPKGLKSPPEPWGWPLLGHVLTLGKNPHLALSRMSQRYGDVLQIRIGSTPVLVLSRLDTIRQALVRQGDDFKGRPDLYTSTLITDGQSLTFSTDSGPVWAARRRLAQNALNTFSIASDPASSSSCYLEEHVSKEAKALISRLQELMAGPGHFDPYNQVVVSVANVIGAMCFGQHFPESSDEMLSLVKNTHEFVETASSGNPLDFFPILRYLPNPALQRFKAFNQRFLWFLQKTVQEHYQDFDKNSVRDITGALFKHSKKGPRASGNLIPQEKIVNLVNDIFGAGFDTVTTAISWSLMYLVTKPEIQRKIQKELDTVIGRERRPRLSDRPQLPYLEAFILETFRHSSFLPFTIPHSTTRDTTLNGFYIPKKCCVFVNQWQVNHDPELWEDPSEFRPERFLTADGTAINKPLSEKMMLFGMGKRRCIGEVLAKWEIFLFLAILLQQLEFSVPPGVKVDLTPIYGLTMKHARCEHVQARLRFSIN

CCN(c1ccccc1)c1cc(NC)[n+](C)c(C)n1
active: Potency [1] 31.6 µM
inactive: Potency [2] > 46 µM | Potency [3] > 46 µM | outcome [4]

Cc1ccc2c(c1)C(=O)[C@@]1(O)CCN(c3ccccc3)C1=N2
inactive: Potency [2] > 46 µM | Potency [3] > 46 µM | outcome [4]
active: Potency [1] 3.98 µM

CCCC(CCC)C(=O)O
inactive: activity change, negative = inhibition ([5]; at 38 µM (top of the series)) 10.8% | Potency [1] | Potency [6] > 92 µM | Potency [7] > 92 µM | Potency [8] > 92 µM | Potency [9] > 92 µM | Potency [10] > 92 µM | Potency [11] > 92 µM | activity change, negative = inhibition ([12]; at 38 µM (top of the series)) 4.56% | outcome [13] | Potency [2] > 46 µM | Potency [3] > 46 µM | outcome [4] | outcome [14] | Potency [15] | outcome [16] | outcome [17] | outcome [18]

Cn1cnc([N+](=O)[O-])c1Sc1ncnc2nc[nH]c12
active: Potency [7] 0.384 µM | Potency [8] 2.04 µM | Potency [11] 0.529 µM | Potency [15] 3.98 µM | Potency [19] 0.631 µM
inactive: activity change, negative = inhibition ([5]; at 38 µM (top of the series)) 8.24% | Potency [6] > 92 µM | Potency [10] > 92 µM | activity change, negative = inhibition ([12]; at 17.2 µM (top of the series)) 13.3% | activity change, negative = inhibition ([12]; at 38 µM (top of the series)) 19.1% | outcome [13] | Potency [2] > 46 µM and > 20.6 µM | Potency [3] > 46 µM and > 20.6 µM | outcome [4] | outcome [16]

Cc1cn[nH]c1
inactive: activity change, negative = inhibition ([5]; at 38 µM (top of the series)) 13.5% | activity change, negative = inhibition ([12]; at 38 µM (top of the series)) -5.73% | outcome [13] | Potency [2] > 46 µM | Potency [3] > 46 µM

NC[C@H](O)c1ccc(O)c(O)c1
inactive: activity change, negative = inhibition ([5]; at 38 µM (top of the series)) -15.3% and -4.21% | activity change, negative = inhibition ([12]; at 38 µM (top of the series)) -7.25% and 5.9% | outcome [13] | Potency [2] > 46 µM | Potency [3] > 46 µM | outcome [4]

CC(C)(Sc1ccc(CCN(CCCCC2CCCCC2)C(=O)NC2CCCCC2)cc1)C(=O)O
inactive: Potency [1] | Potency [2] > 46 µM | Potency [3] > 46 µM | outcome [4]

CCOC(=O)C1=C[C@@]2(CC)CCCN3CCc4c(n1c1ccccc41)[C@H]32
active: activity change, negative = inhibition ([5]; at 38 µM (top of the series)) 94.5% [activator]
inactive and 39.8 µM (active): Potency [1]
inactive: activity change, negative = inhibition ([12]; at 17.2 µM (top of the series)) -3.7% | activity change, negative = inhibition ([12]; at 38 µM (top of the series)) 0.129% | outcome [13] | Potency [2] > 46 µM and > 20.6 µM | Potency [3] > 46 µM and > 20.6 µM | outcome [4]

Cc1cc2c(C(C)C)c(O)c(O)c(C=O)c2c(O)c1-c1c(C)cc2c(C(C)C)c(O)c(O)c(C=O)c2c1O
inactive: Potency [2] > 20.6 µM and > 46 µM | Potency [3] > 20.6 µM and > 46 µM
active: Potency [1] 15.8 µM | activity change, negative = inhibition ([12]; at 17.2 µM (top of the series)) -68.3%

N#Cc1ccc(C(c2ccc(C#N)cc2)n2cncn2)cc1
inactive: activity change, negative = inhibition ([5]; at 17.2 µM (top of the series)) -15.5% | activity change, negative = inhibition ([12]; at 17.2 µM (top of the series)) -8.25% | outcome [13] | Potency [2] > 20.6 µM | Potency [3] > 20.6 µM | outcome [4]

CC(C[N+](C)(C)C)OC(N)=O (centres undefined)
inactive: activity change, negative = inhibition ([5]; at 17.2 µM (top of the series)) 1.75% | outcome [13] | Potency [2] > 20.6 µM

Cc1ccccc1C(OCCN(C)C)c1ccccc1 (centres undefined)
inactive: activity change, negative = inhibition ([5]; at 17.2 µM (top of the series)) 14.6% | outcome [13] | Potency [2] > 20.6 µM
active: activity change, negative = inhibition ([12]; at 17.2 µM (top of the series)) -85.9%

CCOC(=O)N1CCC(=C2c3ccc(Cl)cc3CCc3cccnc32)CC1
inactive: Potency [2] > 46 µM and > 20.6 µM | Potency [3] > 46 µM | outcome [4]
